5 molecules from PubChem BioAssay can be followed below.

Test [1] in a line: inhibitors of TNFa-induced NFkB p65 translocation, primary screen, imaging, HUVEC, MLSMR starter and 10KST1 sets (AID 438;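 active = inhibition above 20% together with a positive visual image hit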;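 note: compound added about 3h40 before a 20 min TNFalpha stimulation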;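 for inhibition: signal is the nuclear over cytoplasmic p65 intensity ratio per well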). The conditions noted are these: HUVEC TNFa-induced p65 nuclear translocation; cell count: measured here: nuclei count (cytotoxicity indicator), at 2.08 µM; inhibition: at 2 µM, stronger effect = higher value, 0% TNFa-plus-vehicle, 100% no-TNFa wells.
The nature of test [2]: inhibitors of mutant huntingtin aggregation, primary screen, imaging, exon1htt(103Q)mCFP cells, high-content imaging (AID 483;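 active = visual image review flags a hit and inhibition of aggregation exceeds 20%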;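 note: compound exposure lasted 3 days before fixation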;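 for nuclei count: percent of the per-plate median nuclei count of sample wells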). Conditions: exon1htt(103Q)mCFP cell line, aggregate imaging, at 2 µM; inhibition of aggregation: stronger effect = higher value; nuclei count: measured here: cell count, toxicity.
Test [3] in a line: inhibitors of E-selectin induction by TNFa, primary screen, imaging, HUVEC, immunofluorescence, MLSMR starter and 10KST1 sets (AID 487;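 active = visually confirmed hit in the image check and inhibition above 20%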;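 for inhibition: signal is fraction of cell area covered by stained E-selectin grains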;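 for nuclei count: 100% = median nuclei count of all wells on the same plate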). Conditions: HUVEC TNFalpha-induced E-selectin immunofluorescence imaging, at 2 µM; inhibition: stronger effect = higher value; nuclei count: measured here: cell number, toxicity.
The nature of test [4]: DUSP6 inhibitors restoring Erk phosphorylation by chemical complementation, primary imaging in DUSP6-transfected HeLa (AID 609;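 active = compounds giving at least 50% inhibition in the cell-based MKP-3 phosphatase rescue imaging test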;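 for inhibition: phospho-Erk level distribution per well compared with pooled transfected vehicle control wells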). Conditions: HeLa MKP-3 transfected, phospho-Erk imaging KS statistic, at 10 µM, cells stimulated with TPA for 15 min.
The target of test [5] is Dual specificity protein phosphatase 6 (Homo sapiens) (UniProt Q16828). Described as above. Conditions: HeLa MKP-3 transfected, phospho-Erk imaging KS statistic; at 10 µM; stronger effect = higher value; cells stimulated with TPA for 15 min.
Test [6] concerns the target Voltage-gated potassium channel subunit beta-2 (Rattus norvegicus) (UniProt P62483). Briefly: KvBeta enzyme negative modulators, primary screen, biochemical, NADPH fluorescence (AID 622;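 active = fluorescence slope higher than the sample average by over 3 SD, cut at about -0.22 in these data, passing the limit was not always enough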;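 note: slope of raw intensity against log time taken from 70 to 1610 s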). Conditions: recombinant KvBeta, 4-cyanobenzaldehyde reduction, at 10 µM, stronger effect = higher value.
Test [7] has the same target. Briefly: KvBeta positive modulators, primary screen, biochemical, NADPH fluorescence (AID 623;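 active = NADPH fluorescence slope more negative than the mean of all samples by about 3 SD, 99.7% confidence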;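 note: fluorescence intensity change per second fitted from 20 to 320 s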). The conditions noted are these: Recombinant KvBeta, NADPH fluorescence decrease slope, 10 min; at 10 µM; stronger effect = lower value.
Test [8] addresses Alpha-2C adrenergic receptor (Homo sapiens) (UniProt P18825). Briefly: modulators of alpha2C/GIRK thallium flux, primary screen, cell-based, HEK293 alpha2C/GIRK1/2 (AID 624).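 Note: slope of fluorescence ratio to pre-addition baseline per second over 15 to 24 s.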 The conditions noted are these: thallium flux BTC fluorescence, at 10 µM, actives lie on both sides.
The nature of test [9]: inhibitors of larval lipid processing in zebrafish, primary screen, whole organism, PED6 fluorescence, gall bladder and intestine (AID 686;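 active = a full or partial loss of lipid-probe fluorescence in the fish gall bladder, intestine or both, judged by eye; inactive = no fluorescence loss, or compound toxic to the fish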;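 note: larvae 5 to 7 days old with five fish per well; signal comes from phospholipase A2 cleavage of quenched PED6 carried via bile; overnight exposure to compound and PED6 before scoring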). The conditions noted are these: Zebrafish larvae PED6 lipid processing, fluorescence scoring; screened at 20 µM (by protocol).
A short description of test [10]: inhibitors of Chlamydomonas gravitaxis, primary screen, whole organism, Chlamydomonas reinhardtii, WT vs cilia-less mutant, absorbance, 96-well (AID 463189;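 active = inhibition at or above 50% relative to wild type and mutant plate controls; inactive = inhibition below 50%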;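 note: 0% = wild type cc124 cells in DMSO and 100% = ciliumless bld1 mutant cells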). The conditions noted are these: OD600 absorbance, 2 days, at 10 µM, stronger effect = higher value.
A short description of test [11]: inhibitors of Sendai virus-induced IRF3 signaling, primary screen, TLR/RLR signaling modifier project, cell-based, Sendai virus stimulus, luciferase, 10K MLSCN set (AID 602276;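 active = inhibition at or above 50% at 10 µM; inactive = inhibition below 50%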;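 note: firefly luciferase from ISG56 promoter only with Renilla not read in this screen; 0% = Sendai virus plus DMSO and 100% = medium plus DMSO without virus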). The conditions noted are these: HEK293 RL24 IRF3 luciferase reporter, at 10 µM, stronger effect = higher value.
Test [12] in a line: inhibitors of poly I:C-induced TLR3 signaling, primary screen, cell-based, poly I:C stimulus, luciferase, 10K MLSCN set (AID 602277;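 active = inhibition of the reporter signal at or above 50%; inactive = inhibition below 50%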). The conditions noted are these: HEK293-TLR3 RL24 IRF3 luciferase reporter, at 10 µM, stronger effect = higher value. (In general: Reporter assays use an easily measured gene product as a stand-in for the process of interest.)
Setting [13] is: measured here: cell density z-score.
[14] abbreviates: measured here: nuclear c-Myc green intensity z-score.
[15] abbreviates: measured here: nuclear pErk red intensity z-score, stronger effect = higher value.

Calls of active or inactive are those of the source.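 Rule for the calls, unless noted: active = fluorescence slope after compound addition differing from the mean of all screened samples at 99.7% confidence, in either direction; inactive = the rest.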

Sequence of Dual specificity protein phosphatase 6 (Homo sapiens) (Q16828 whole entry, looked up): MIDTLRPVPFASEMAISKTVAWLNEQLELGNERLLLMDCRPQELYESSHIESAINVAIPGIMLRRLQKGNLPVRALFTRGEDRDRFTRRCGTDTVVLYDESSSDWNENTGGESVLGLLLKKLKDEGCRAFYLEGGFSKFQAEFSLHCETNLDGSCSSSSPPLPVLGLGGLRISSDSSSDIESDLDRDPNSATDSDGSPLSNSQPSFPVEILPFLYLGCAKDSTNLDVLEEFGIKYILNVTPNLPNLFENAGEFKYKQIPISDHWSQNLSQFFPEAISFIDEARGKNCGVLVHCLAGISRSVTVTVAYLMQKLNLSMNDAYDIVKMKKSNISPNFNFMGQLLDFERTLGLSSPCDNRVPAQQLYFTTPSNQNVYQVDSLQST
Sequence of Voltage-gated potassium channel subunit beta-2 (Rattus norvegicus) (P62483 whole entry, looked up): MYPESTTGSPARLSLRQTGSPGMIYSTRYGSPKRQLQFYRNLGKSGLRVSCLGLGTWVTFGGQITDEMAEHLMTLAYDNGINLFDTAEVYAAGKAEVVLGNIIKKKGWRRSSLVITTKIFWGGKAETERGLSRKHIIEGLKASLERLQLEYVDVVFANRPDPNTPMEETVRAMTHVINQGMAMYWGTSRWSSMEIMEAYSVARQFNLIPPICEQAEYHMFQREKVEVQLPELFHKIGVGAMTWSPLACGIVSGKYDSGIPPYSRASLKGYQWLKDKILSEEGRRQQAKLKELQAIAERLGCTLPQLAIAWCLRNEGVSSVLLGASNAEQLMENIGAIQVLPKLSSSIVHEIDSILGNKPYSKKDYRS
Sequence of Alpha-2C adrenergic receptor (Homo sapiens) (P18825 whole entry, looked up): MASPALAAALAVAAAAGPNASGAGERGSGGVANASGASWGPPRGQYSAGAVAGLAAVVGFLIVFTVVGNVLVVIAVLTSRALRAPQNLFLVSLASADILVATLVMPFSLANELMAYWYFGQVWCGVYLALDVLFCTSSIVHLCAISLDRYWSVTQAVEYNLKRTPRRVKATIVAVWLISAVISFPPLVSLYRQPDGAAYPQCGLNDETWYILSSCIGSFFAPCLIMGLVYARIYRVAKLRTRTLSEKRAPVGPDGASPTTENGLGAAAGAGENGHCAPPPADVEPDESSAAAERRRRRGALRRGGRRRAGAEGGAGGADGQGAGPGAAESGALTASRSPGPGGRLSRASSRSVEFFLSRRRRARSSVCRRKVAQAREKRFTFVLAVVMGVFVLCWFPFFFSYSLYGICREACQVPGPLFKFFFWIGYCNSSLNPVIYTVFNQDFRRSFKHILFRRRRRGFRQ

By inhibition is commonly meant the drop in the measured response relative to a control, in per cent. Consider `O=C1N[C@@H](Cc2cnc[nH]2)C(=O)N2CCC[C@@H]12`, for which the cell count in test [1] worked out at 563. Further, the inhibition was -1.5% (inactive) in test [1]; -32% (inactive) in [3]; -0.493% (inactive) in test [5]; 10.3% (inactive) in test [10]; 16.7% (inactive) in test [11]; 33.3% (inactive) in test [12]. For the same molecule, the inhibition of aggregation in test [2] is 17.2% (inactive). For the same molecule, the nuclei count worked out at 95.1% in test [2] and 119% in [3]. For the same molecule, the z-score is -1.25 in [4] (setting [13]), 0.0399 in test [4] (setting [14]) and -0.395 in test [4] (setting [15]). Also, the fluorescence slope in test [6] is -0.516 (inactive). In addition, the NADPH fluorescence slope in [7] is -4.6e-05 (inactive). Further, in test [8], the slope is 0.0041 (inactive). Further, in test [9], the outcome was inactive.

`CO[C@H]1C=CO[C@@]2(C)Oc3c(C)c(O)c4c(O)c(c(C=NN5CCN(C)CC5)c(O)c4c3C2=O)NC(=O)C(C)=CC=C[C@H](C)[C@H](O)[C@@H](C)[C@@H](O)[C@@H](C)[C@H](OC(C)=O)[C@@H]1C`: the cell count in test [1] is 652. Moreover, the inhibition in [1] was -3.9% (inactive); in test [3], -93.2% (inactive); in [5] it was 13.3% (inactive); in [10], 10.8% (inactive); in test [11], 33.7% (inactive); in test [12], 49.7% (inactive). Besides, the inhibition of aggregation in [2] was -21% (inactive). The nuclei count in [2] came to 108%; in test [3], 125%. The z-score in test [4] (setting [13]) was -0.406; in test [4] (setting [14]), 1.71; in test [4] (setting [15]) it was 0.381. Further, the fluorescence slope in test [6] was -0.556 (inactive). Further, the NADPH fluorescence slope in [7] was 4.3e-06 (inactive). Further, in [8], the slope was 0.00466 (inactive). Further, the outcome in [9] was inactive.

`C[C@]12CC[C@@H]3c4ccc(O)cc4CC[C@H]3[C@@H]1CC[C@@H]2OC(=O)CCC(=O)O`: in [1], the cell count came out at 543. Further, the inhibition was 4.6% (inactive) in test [1]; -5.8% (inactive) in test [3]; 5.79% (inactive) in [5]; -7.26% (inactive) in test [10]; 15.4% (inactive) in test [11]; 24% (inactive) in test [12]. Also, the inhibition of aggregation in [2] is -1.9% (inactive). Also, the nuclei count in test [2] was found to be 91.7%; in test [3] it was 111%. Also, the results for the z-score in test [4] (setting [13]), in test [4] (setting [14]) and in [4] (setting [15]) were -0.479, -0.845 and 2.04, respectively. Further, the fluorescence slope in test [6] was -0.519 (inactive). In addition, the NADPH fluorescence slope in test [7] was -3.4e-05 (inactive). The slope in test [8] was 0.0043 (inactive). The result in [9] was inactive.

As to `CC(C)Cc1nc(N2CCN(C(=O)c3ccco3)CC2)c(C#N)c2c1CCC2`, the cell count in test [1] amounted to 615. The inhibition is 2% (inactive) in test [1]; -37.8% (inactive) in test [3]; -1.75% (inactive) in [5]; -2% (inactive) in test [10]; 10.7% (inactive) in test [11]; 12.6% (inactive) in [12]. Moreover, in test [2], the inhibition of aggregation was -13.4% (inactive). Moreover, the nuclei count in test [2] was determined as 106%; in test [3], 116%. The z-score in test [4] (setting [13]) was 0.33; in test [4] (setting [14]) it was 2.04; in [4] (setting [15]) it was -0.551. The fluorescence slope in test [6] is -0.498 (inactive). For the same molecule, the NADPH fluorescence slope in [7] is -7e-05 (inactive). The slope in test [8] is 0.00426 (inactive). The result in test [9] was inactive.

Turning to `Cn1c(=O)c2c3c(sc2n2c(SCC(=O)c4ccc(Cl)cc4)nnc12)COC(C)(C)C3`, in test [1], the cell count stood at 673. Also, the inhibition in test [1] is -9.1% (inactive); in test [3], 2.7% (inactive); in test [5] it was -3.98% (inactive); in [10], 0.223% (inactive); in [11], 6.06% (inactive); in test [12] it was 10.6% (inactive). Moreover, the inhibition of aggregation in test [2] was -12.3% (inactive). In addition, the nuclei count in [2] was 105%; in test [3], 143%. For the same molecule, the z-score in test [4] (setting [13]) was -0.121; in test [4] (setting [14]), 0.129; in test [4] (setting [15]), -1.03. In addition, in [6], the fluorescence slope is -0.53 (inactive). Moreover, the NADPH fluorescence slope in [7] is -1.3e-05 (inactive). Besides, the slope in test [8] was 0.00419 (inactive). In test [9], the outcome was inactive.
